USP30 block = blocks human USP30 ubiquitin-rhodamine cleavage; Q70CQ3; purified USP30, Ub-rhodamine cleavage fluorescence; inhibition, % at 25 µM; actives 5.3% (n = 47,000)
USP28 block = blocks human USP28 ubiquitin-rhodamine cleavage | Q96RU2 | purified USP28, Ub-rhodamine cleavage fluorescence, 30 min | inhibition, % at 25 µM | actives 3% (n = 47,000) | AID 1645857
USP8 block = blocks human USP8 ubiquitin-rhodamine cleavage; P40818; purified USP8, Ub-rhodamine cleavage fluorescence, 30 min; inhibition, % at 20 µM; actives 4.2% (n = 47,000)
USP17 block = blocks human USP17 ubiquitin-rhodamine cleavage | purified USP17, Ub-rhodamine cleavage fluorescence, 3 h | inhibition, % at 50 µM | actives 6.5% (n = 47,000) | AID 1645855
Starred values were filed as active, the others as inactive. Hits are enriched below; roughly 14% of the tested compounds scored in any of these assays. Cut-off read from the data, not from the text of the source: active = inhibition above about 30%; inactive = the rest.

How did Cc1ccc(-c2cn3ccsc3n2)cc1 do in these assays?
USP30 block: -3; USP28 block: -1; USP8 block: -22; USP17 block: -21

Results for COc1ccc(-c2nc3c(c(=O)[nH]2)CCN(C(=O)c2n[nH]c4c2CCCC4)C3)cc1 ?
USP30 block: -28; USP28 block: -21; USP8 block: -39; USP17 block: -21

What do the screens show for `CCOC(=O)N1CCN(Cc2nnnn2-c2cccc(F)c2)CC1`?
USP30 block: 34*; USP28 block: 11; USP8 block: 4; USP17 block: 17

What do the screens show for `Cc1ccc(NC(=O)Cn2cc(S(=O)(=O)c3ccccc3)c(=O)c3ccc(C)nc32)cc1`?
USP30 block: inactive; USP28 block: -186; USP8 block: 41*; USP17 block: 4

How did O=C1COc2ccc(Cl)cc2CN1Cc1ccccc1 do in these assays?
USP30 block: 10; USP28 block: 3; USP8 block: -2; USP17 block: -2

Results for Clc1ccc(-c2noc(-c3cnccn3)n2)cc1 ?
USP30 block: 31*; USP28 block: 14; USP8 block: 26; USP17 block: 22

What do the screens show for `O=C(Nc1nc2c(s1)CN(S(=O)(=O)c1ccccc1)CC2)C1CCC1`?
USP30 block: 0; USP28 block: 15; USP8 block: -115; USP17 block: -2

What do the screens show for `O=C(Nc1ccc(N2CCOCC2)cc1)C(Cc1ccccc1)NS(=O)(=O)c1ccc2c(c1)OCCO2` (stereo not given)?
USP30 block: -10; USP28 block: 37*; USP8 block: -12; USP17 block: -7

Results for Cc1cc(C(=O)COc2ncnc3sccc23)c(C)n1CC1COc2ccccc2O1 (stereo not given) ?
USP30 block: -120; USP28 block: -29; USP8 block: 6

Results for O=C(NCc1cc2ccccc2[nH]1)c1ccc(COc2ccc(Br)cc2)cc1 ?
USP30 block: -58; USP28 block: 18; USP8 block: 55*; USP17 block: 9

How did CC(C)C[C@H](NC(=O)c1ccc2nc(-n3cccc3)sc2c1)C(=O)NCc1ccco1 do in these assays?
USP30 block: -159; USP28 block: -21; USP8 block: 53*; USP17 block: -17

What do the screens show for `CCOc1ncccc1C(=O)NC1CCCc2ccccc21` (stereo not given)?
USP30 block: 32*; USP28 block: 26; USP8 block: 17; USP17 block: 15

What do the screens show for `CC(C)c1ccc(NC(=O)Cn2cnc3scc(-c4ccc5c(c4)CCCC5)c3c2=O)cc1`?
USP30 block: -52; USP28 block: -8; USP8 block: 19; USP17 block: 0

Results for O=S(=O)(c1ccc(F)c(F)c1)N1CCCN(c2cc(-c3ccccn3)[nH]n2)CC1 ?
USP30 block: -117; USP28 block: -48; USP8 block: -198

What do the screens show for `O=C(NCc1ccco1)c1cccnc1-c1nc2ccccc2s1`?
USP30 block: -13; USP28 block: 13; USP8 block: 33*; USP17 block: 3

Results for O=C(COc1cc([N+](=O)[O-])cc2cccnc12)NCCC1=CCCCC1 ?
USP30 block: 37*; USP28 block: 14; USP8 block: 98*; USP17 block: 86*

What do the screens show for `O=C(COC(=O)C1(c2ccccc2F)CCCC1)Nc1ccc2c(c1)OCCO2`?
USP30 block: 29; USP28 block: 25; USP8 block: 12; USP17 block: 18

What do the screens show for `COc1ccc2c(c1)CC(C(=O)NCc1ccc(OC)cc1OC)CO2` (stereo not given)?
USP30 block: -10; USP28 block: 7; USP8 block: -60; USP17 block: -16

How did O=C(NCc1ccc2c(c1)OCO2)c1c(O)c2cccnc2n(-c2ccccc2)c1=O do in these assays?
USP30 block: -4; USP28 block: 1; USP8 block: 81*; USP17 block: -1

Results for COc1ccc(C(C)NC(=O)c2cc(NC(C)=O)cc3nc(C)ccc23)cc1 (stereo not given) ?
USP30 block: -73; USP28 block: -9; USP8 block: 58*; USP17 block: 17

What do the screens show for `O=C(Cc1ccccc1F)Nc1nc(-c2ccco2)c(-c2ccco2)s1`?
USP30 block: -111; USP28 block: 43*; USP8 block: 74*

Results for Cc1sc2nc(-c3cccnc3)nc(NCCCN3CCOCC3)c2c1C ?
USP30 block: 21; USP28 block: 4; USP8 block: -30; USP17 block: 33*

Results for CC(=O)N1Cc2ccccc2OC2(CCN(CC(=O)N3CCC(C)CC3)CC2)C1 ?
USP30 block: 9; USP28 block: 6; USP8 block: 4; USP17 block: 3

What do the screens show for `CN1[C@@H](CCC(=O)N2CCc3ccccc32)CNC(=O)[C@@H]2[C@H]1CCN2Cc1ccccn1`?
USP30 block: -10; USP28 block: -5; USP8 block: -161; USP17 block: -16

Results for CC(C)[C@H](NC(=O)C1CCC(CNC(=O)Cn2c(=O)[nH]c3ccccc3c2=O)CC1)C(=O)O (stereo not given in full) ?
USP30 block: -4; USP28 block: -5; USP8 block: -211; USP17 block: -26

Results for Cc1cc(C(=O)COc2ncnc3sccc23)c(C)n1-c1ccc2c(c1)OCO2 ?
USP8 block: 8; USP17 block: 57*

How did CCn1cc2nc(SCC(=O)NC3CCCC3)n(Cc3ccc(OC)cc3)c(=O)c2n1 do in these assays?
USP30 block: 8; USP28 block: -5; USP8 block: -2; USP17 block: -2

How did O=C(c1ccc2c(c1)N(Cc1ccccc1F)C(=O)c1ccccc1S2)N1CCC2(CC1)OCCO2 do in these assays?
USP30 block: 1; USP28 block: 8; USP8 block: 6; USP17 block: 12

What do the screens show for `CC(=O)Nc1ccc(-c2nc(Cn3cc(C)cn3)c(C)o2)cc1`?
USP30 block: -40; USP28 block: 33*; USP8 block: 9; USP17 block: -9

How did O=C(NCc1ccc(F)cc1)C1CCN(S(=O)(=O)c2ccccc2)CC1 do in these assays?
USP30 block: 6; USP28 block: -1; USP8 block: -4; USP17 block: -5

What do the screens show for `CC(C)c1n[nH]c(=O)c2c1nnn2Cc1ccccc1F`?
USP30 block: 34*; USP28 block: 21; USP8 block: 5; USP17 block: 5

Results for CCOC(=O)CCC(=O)Nc1c(C(=O)Nc2ccc3c(c2)OCCO3)oc2ccccc12 ?
USP30 block: 9; USP28 block: 16; USP8 block: -51; USP17 block: 15

What do the screens show for `Cc1cc2c(cc(C(=O)NC3CC3)n2C)s1`?
USP30 block: -29; USP28 block: 1; USP8 block: 0; USP17 block: -4

What do the screens show for `O=C(CSc1cn(Cc2ccccc2)c2ccccc12)Nc1ccc2c(c1)OCCO2`?
USP30 block: 48*; USP28 block: 60*; USP8 block: 23

How did Cc1cccc(NC(=O)CN2C(=O)CC(c3ccccc3)=Nc3ccccc32)c1C do in these assays?
USP30 block: 34*; USP28 block: 0; USP8 block: 11; USP17 block: 16

From PubChem BioAssay
